Bioassay records (PubChem BioAssay)
An excerpt weighted towards active compounds, which were near 21% of everything screened.
TDP1 cell noCPT = qHTS for Inhibitors of human tyrosyl-DNA phosphodiesterase 1 (TDP1): qHTS in cells in absence of CPT | DT40 Tdp1-/- hTDP1 cells, no CPT, ATP luminescence, 48 h | Potency, µM (top dose mostly 46.2 µM), inactives show top-dose activity change, negative = growth inhibition, usual class: inhibitors | 420,000 compounds, 15% hits | AID 686978, 2013; note: potency is the fitted concentration of half-maximal effect; % is set by controls: 0 for no effect and ±100 for the full control effect; nearly all actives have a fitted effect of over 55% in size
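Compound effects on proliferation are scored in DT40 Tdp1-/-;hTDP1 cells in the absence of CPT. ATP levels (CellTiter-Glo luminescence) are recorded after a ≥48 hr, 37 °C incubation.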
TDP1 cell CPT = DT40-hTDP1 cell growth loss with CPT; 420,000 compounds, 12% hits; chicken DT40 Tdp1-/-;hTDP1 cells + 20 nM CPT, ATP luminescence, 48 h; Potency, µM (series often up to 46.2 µM), for the others: at the highest dose activity change, negative = growth inhibition, hits mostly inhibitors; note: potency is the fitted concentration of half-maximal effect; % is set by controls: 0 for no effect and ±100 for the full control effect; nearly all actives have a fitted effect of over 55% in size
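Chicken DT40 Tdp1-/- cells stably complemented with human TDP1 were seeded at 400 cells/well in medium containing 20 nM camptothecin, exposed to pin-transferred compounds, and grown at 37 °C for at least 48 hr. Viability was read as ATP luminescence.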
ClpP mod = qHTS Assay for Activators of ClpP; purified B. subtilis ClpP, FRET peptide cleavage, 20 min; 340,000 compounds, 1.9% hits; ATP-dependent Clp protease proteolytic subunit (Bacillus subtilis (strain 168)), P80244; Potency, µM (highest dose often 57.5 µM), for inactives: at the highest dose activity change, negative = active; AID 651965, 2013; active = well fitted falling curve with a large enough effect; inconclusive = small, poorly fitted or top-dose-only effect; inactive = no such curve, though single readings can be large or run the other way; note: potency is the fitted concentration of half-maximal effect; the source files actives as falling curves though it sought activators and does not explain the sign; nearly all actives have a fitted effect of over 65% in size
Target sequence (P80244 whole entry, looked up): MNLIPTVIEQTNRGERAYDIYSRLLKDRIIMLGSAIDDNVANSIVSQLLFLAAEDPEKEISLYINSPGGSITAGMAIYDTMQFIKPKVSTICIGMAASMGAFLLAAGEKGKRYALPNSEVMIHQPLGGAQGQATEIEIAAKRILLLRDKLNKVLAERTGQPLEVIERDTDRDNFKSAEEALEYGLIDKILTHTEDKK
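Purified B. subtilis ClpP, 10 microg/mL final in Tris/HCl pH8 with KCl, BSA, glycerol and Tween-20, cleaved an Abz/nitrotyrosine-quenched decapeptide. Fluorescence (ex 320, em 430) was read at 0 and 20 min at room temperature. Delta was normalized to 5.8 microM ADEP and DMSO/no-enzyme controls.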
D3 ag = activates the human D3 dopamine receptor. P35462. 410,000 compounds, 0.58% hits. max activation, %. AID 652048. D3R DiscoveRx beta-arrestin cells, luminescence, 90 min; in the data active = max activation above about 30%; note: 0% is about no effect
Target sequence (P35462 whole entry, looked up): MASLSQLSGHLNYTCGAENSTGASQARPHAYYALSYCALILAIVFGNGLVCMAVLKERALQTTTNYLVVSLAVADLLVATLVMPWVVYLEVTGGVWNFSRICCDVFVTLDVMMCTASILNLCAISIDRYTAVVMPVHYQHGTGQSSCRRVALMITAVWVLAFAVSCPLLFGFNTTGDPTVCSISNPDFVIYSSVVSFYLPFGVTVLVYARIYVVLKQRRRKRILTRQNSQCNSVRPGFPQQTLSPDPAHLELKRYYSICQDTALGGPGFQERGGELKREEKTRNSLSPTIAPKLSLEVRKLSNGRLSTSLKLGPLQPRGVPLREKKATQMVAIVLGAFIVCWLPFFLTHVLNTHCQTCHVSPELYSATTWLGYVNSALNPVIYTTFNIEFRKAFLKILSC
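Cells at 1500/well, incubated overnight, then treated with pinned compounds (dopamine as control) for 90 min at 37 degrees C. DiscoveRx reagent added for 30 - 60 minutes at room temperature; luminescence read.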
D3 antag = D3 dopamine receptor (human) antagonism. P35462. D3R cells, DiscoveRx beta-arrestin luminescence, antagonist mode; active compounds read low. max response, negative = inhibition, %. 360,000 compounds, 2.5% hits; in the data active = max response below about -50%; inconclusive = no clear call, values can overlap the other calls; note: % is set by controls: 0 for no effect and ±100 for the full control effect
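Cells expressing the human receptor were seeded at 1500 cells/well, incubated overnight at 37 degrees C in 5% CO2, then exposed to library compounds with dopamine controls for 90 minutes at 37 degrees C before luminescent detection.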
IL-1B inflam inh = inhibitors of inflammasome signaling (IL-1 beta secretion). THP-1 LPS/ATP IL-1B secretion, AlphaLISA, 16 h; active compounds read low. activity change, % at 57.5 µM. 360,000 compounds, 4.7% hits. AID 743279; in the data active = activity change below about -50%; inconclusive = mostly about -30% to -49%; note: % is set by controls: 0 for no effect and ±100 for the full control effect
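THP-1 cells pretreated 1 hr with compounds (up to 57.5 uM final), then stimulated with LPS (250 ng/mL final) plus ATP (1.25 mM final); secreted IL-1B measured by AlphaLISA after 16 hr, decreased signal indicating inhibition.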
* marks the source's active call; other numbers are inactive results; ! = a repeat was not active. Unless noted, calls come from the whole dose curve; as a rule, active = well fitted inhibition curve with a large enough effect; inconclusive = small, poorly fitted or top-dose-only effect; inactive = flat fitted curve, though single readings scatter.

`COc1ccc(-c2[nH][nH]c(=O)c2NC(=O)c2ccccc2Br)cc1` gave TDP1 cell noCPT -2%, TDP1 cell CPT -2%, ClpP mod 0%, D3 ag -6, D3 antag -53* and IL-1B inflam inh 6.
COc1ccc(N2CCN(C(=O)COC(=O)c3oc4ccccc4c3C)CC2)cc1 was read as TDP1 cell noCPT 16µM*, TDP1 cell CPT 21µM*, ClpP mod -3%, D3 ag 20, D3 antag 27 and IL-1B inflam inh 5.
Nc1ccc(C(=O)N/N=C2\CCCc3c2[nH]c2ccccc32)cc1 was read as TDP1 cell noCPT inconclusive, TDP1 cell CPT -22%, ClpP mod inconclusive, D3 ag -3, D3 antag 26 and IL-1B inflam inh -22.
For S=C(Nc1ccc(Cl)c(Cl)c1)NC1CCCCC1 the results were TDP1 cell noCPT 18µM*, TDP1 cell CPT inconclusive, ClpP mod -3%, D3 ag -9, D3 antag 45 and IL-1B inflam inh -95*.
For CCCNC(=O)C1(C)CCN1C(=O)Cc1ccc(C(C)(C)C)cc1 (centres undefined) the results were TDP1 cell noCPT 15µM*, TDP1 cell CPT inconclusive, ClpP mod 0%, D3 ag -5, D3 antag -20 and IL-1B inflam inh 42.
For COc1ccc(CCN2C(=O)CSC2c2cccc([N+](=O)[O-])c2)cc1OC (centres undefined) the results were TDP1 cell noCPT inconclusive, TDP1 cell CPT inconclusive, ClpP mod 2%, D3 ag -9, D3 antag 2 and IL-1B inflam inh -1.
`O=C(Nc1ccc(Cl)c(Cl)c1)C1C2C=CC3(O2)C1C(=O)N(CCN1CCCCC1)C3C(=O)NC1CCCCC1` (centres undefined) gave TDP1 cell noCPT inconclusive, TDP1 cell CPT inconclusive, D3 ag -1, D3 antag -10 and IL-1B inflam inh -81*.
`CCc1ccc(C2CC(=O)N(c3ccc(F)cc3)C3=C2C(=O)OC3)cc1` (centres undefined) gave TDP1 cell noCPT 16%, TDP1 cell CPT -7%, ClpP mod 1%, D3 ag 1, D3 antag -15 and IL-1B inflam inh -1.
Screening CC(C)CN1CC[C@@]2(CCCN(C(=O)c3cnccn3)C2)C1 returned TDP1 cell noCPT -3% and TDP1 cell CPT 6%.
`CCOc1cccc(C2c3[nH]c4ccccc4c3CCN2C(=O)c2ccccc2F)c1` (centres undefined) gave TDP1 cell noCPT 16µM*, TDP1 cell CPT inconclusive, ClpP mod -3% and D3 ag -13.
Screening O=C(NCc1cccc(Cl)c1)c1cnc(N2CCCCC2)c2ccccc12 returned TDP1 cell noCPT 26µM*, TDP1 cell CPT 16µM*, ClpP mod 32µM* and D3 ag 1.
`COc1ccc(OCc2ccc(-c3nc(C#N)c(NCc4cccnc4)o3)o2)cc1` gave TDP1 cell noCPT 18µM*, TDP1 cell CPT inconclusive, ClpP mod inconclusive and D3 ag -7.
Screening O=c1[nH]c(CSc2nnc(-c3ccccc3)n2C2CCCCC2)nc2ccccc12 returned TDP1 cell noCPT 21µM*, TDP1 cell CPT inconclusive, ClpP mod 1%, D3 ag -2, D3 antag -17 and IL-1B inflam inh 5.
`COc1ccc(OC)c2c(C)cc(N3CCCCCC3)nc12` gave TDP1 cell noCPT 9.2µM*, TDP1 cell CPT inconclusive, D3 ag -10, D3 antag -13 and IL-1B inflam inh -11.
For O=C(Nc1ccc2c(c1)oc1ccc(S(=O)(=O)N3CCCC3)cc12)C1CC1 the results were TDP1 cell noCPT inconclusive, TDP1 cell CPT inconclusive, ClpP mod -19%, D3 ag 8, D3 antag 7 and IL-1B inflam inh -57*.
Screening Cc1ccc(OCc2cc(=O)n3cc(C)sc3n2)c(NC(=O)c2ccco2)c1 returned TDP1 cell noCPT inconclusive, TDP1 cell CPT -4%, ClpP mod -2% and D3 ag -1.
Screening N#Cc1nc(-c2ccc(COc3ccccc3)o2)oc1N1CCCCC1 returned TDP1 cell noCPT 23µM*, TDP1 cell CPT inconclusive, ClpP mod 32µM* and D3 ag -7.
Screening CCN(CC)CCNC(=O)c1cc(-c2cccnc2)nc2ccc(S(=O)(=O)N3CCC(C)CC3)cc12 returned TDP1 cell noCPT inconclusive, TDP1 cell CPT inconclusive, ClpP mod -1%, D3 ag 2, D3 antag 20 and IL-1B inflam inh -99*.
Cc1c(NC(=O)c2nn(CC(C)C)c(=O)c3ccccc23)c(=O)n(-c2ccccc2)n1C was read as TDP1 cell noCPT -14%, TDP1 cell CPT -2%, ClpP mod -6%, D3 ag -2, D3 antag 17 and IL-1B inflam inh 11.
For CN(C)C(=O)c1cccc(-c2cnc3c(NC=O)cc(-c4ccc(N(C)C)cc4)cn23)c1 the results were TDP1 cell noCPT inconclusive, TDP1 cell CPT 18µM*, ClpP mod -7%, D3 ag 4, D3 antag -17 and IL-1B inflam inh 0.
Screening CCCc1ccc2oc(C(=O)NCCCN3CCOCC3)c(C)c2c1 returned TDP1 cell noCPT inconclusive, TDP1 cell CPT inconclusive, ClpP mod -28%, D3 ag -12, D3 antag 18 and IL-1B inflam inh -20.
Cc1ccc(C2NC(=O)c3ccccc3N2)c(C)c1 (centres undefined) was read as TDP1 cell noCPT 2.9µM*, TDP1 cell CPT 2.1µM*, ClpP mod 28µM*, D3 ag -13, D3 antag -17 and IL-1B inflam inh 15.
Screening O=c1oc(-c2cccs2)nc2c1cnn2-c1ccccc1 returned TDP1 cell noCPT inconclusive, TDP1 cell CPT inconclusive, ClpP mod 222%, D3 ag 0, D3 antag -56* and IL-1B inflam inh -6.
COc1cc(OC)c2c(C)c(CC(=O)N3CCCCC3)c(=O)oc2c1 was read as TDP1 cell noCPT -22%, TDP1 cell CPT 8%, ClpP mod 4% and D3 ag 7.
Screening CC(C)c1ccc(Nc2cc(C(=O)NCCCN(C)Cc3ccccc3)c3ccccc3n2)cc1 returned TDP1 cell noCPT inconclusive, TDP1 cell CPT 9.2µM*, ClpP mod 0% and D3 ag -18.
For CCOC(=O)c1ccc(N2C=C(C(=O)OC)C(c3cccc(O)c3)C(C(=O)OC)=C2)cc1 the results were TDP1 cell noCPT -30%, TDP1 cell CPT -16%, ClpP mod 4%, D3 ag -4, D3 antag -5 and IL-1B inflam inh -3.
For Cc1ccc(C(=O)Nc2nc3ccccc3c(=O)s2)cc1 the results were TDP1 cell noCPT 18µM*, TDP1 cell CPT 18µM*, ClpP mod -1%, D3 ag 3, D3 antag 6 and IL-1B inflam inh -94*.
